# According to PubChem BioAssay AID1851 (National Center for Advancing Translational Sciences (NCATS), 2009):
# Where “and” joins values, the source holds several entries; their conditions need not be identical. Equal entries are not always repeated. The whole screen tested about 16,000 compounds, of which about 5,800 (36%) were called active. Not shown: some 23% with an inconclusive outcome. The call rests on the fitted dose curve; in most records, active means well fitted curve in the direction sought with a large enough effect; inconclusive means small, poorly fitted or top-dose-only effect, or effect the other way; inactive means no such curve, though single readings can be large or run the other way. The list shows a part of the results. Some compounds were tested as several samples or in several runs, with calls that do not always agree.
# Target: Cytochrome P450 2C19 (Homo sapiens) (UniProt P33261)
# Sequence (P33261 whole entry, looked up): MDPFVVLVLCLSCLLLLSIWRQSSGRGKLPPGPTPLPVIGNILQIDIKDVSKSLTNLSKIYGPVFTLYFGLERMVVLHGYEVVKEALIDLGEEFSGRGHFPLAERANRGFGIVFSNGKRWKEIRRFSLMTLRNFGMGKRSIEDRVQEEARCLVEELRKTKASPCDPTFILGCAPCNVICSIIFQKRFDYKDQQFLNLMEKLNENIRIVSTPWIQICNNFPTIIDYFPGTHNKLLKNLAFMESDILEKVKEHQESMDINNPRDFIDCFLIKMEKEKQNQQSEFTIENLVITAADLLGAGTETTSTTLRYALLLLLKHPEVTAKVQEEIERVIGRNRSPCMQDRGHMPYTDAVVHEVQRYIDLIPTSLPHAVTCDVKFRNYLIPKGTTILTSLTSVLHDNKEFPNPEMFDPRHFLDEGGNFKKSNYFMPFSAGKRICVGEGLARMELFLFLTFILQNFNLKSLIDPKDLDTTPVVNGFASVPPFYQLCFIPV
# Assay: Cytochrome panel assay with activity outcomes
# Settings: recombinant CYP, pro-luciferin dealkylation, luminescence, p450-cyp2c19; series mostly up to 57.1 µM
# On the % scale 0 is the no-effect control and ±100 the full control effect.
SMILES,"activity, negative = inhibition",AC50
CN(C)CCCNc1c2c(nc3ccc(Cl)cc13)CCCC2,23.5% [at 11.4 µM] (inactive),
CN(C(=O)Cc1ccc(Cl)c(Cl)c1)[C@H](CN1CCCC1)c1ccccc1,,0.316 µM (active)
CCCCn1c(O)c(C(CC)=NCc2ccc(F)cc2)c(=O)[nH]c1=O,,7.08 µM (active)
CC[C@H](CO)NC(=O)[C@@H]1C=C2c3cccc4c3c(cn4C)C[C@@H]2N(C)C1,,inactive
COc1cccc(-n2c(O)c(C=NCCN3CCOCC3)c(=O)[nH]c2=O)c1,,inactive
Cc1c2ccncc2c(C)c2c1[nH]c1ccccc12,,3.16 µM (active)
COc1ccc2c(c1)[C@]13CCCC[C@@H]1[C@H](C2)NCC3,,inactive
CNC[C@H](O)c1ccc(O)cc1,,inactive
COC(=O)N1CCN(C(=O)Cc2ccc(Cl)c(Cl)c2)[C@H](CN2CCCC2)C1,,inactive and 25.1 µM (active)
O=C(O)/C=C(\CC(=O)O)C(=O)O,-16.7% [at 11.4 µM] (inactive),
C[C@H](N)Cc1c[nH]c2ccc(O)cc12,,inactive
Brc1c(NC2=NCCN2)ccc2nccnc12,,inactive
CN(C)C(=O)Oc1cccc([N+](C)(C)C)c1,,inactive
Cc1ccc2c(c1)N(CCC(=O)N1CCC3(CC1)OCCO3)C(=O)C(C)O2 (centres undefined),,0.708 µM (active)
Fc1ccc(CCNCc2ccc(Cl)c(Cl)c2)cc1,,0.316 µM (active)
CC(C)[N+](C)(CCC(C(N)=O)(c1ccccc1)c1ccccc1)C(C)C,-4.45% [at 25.6 µM] (inactive),
c1cc(CCN2CCCCC2)ccn1,9.84% [at 11.4 µM] (inactive),
C[N+](C)(C)CCCCCC[N+](C)(C)C,,inactive
CSC([N-]/N=C/c1cccc(C)n1)=[S]=[Cu].CS[C@H]([S-])[N-]/N=C/c1cccc(C)n1,,0.2 µM (active)
C[N+](C)(C)CC#CCN1CCCC1=O,,inactive
O=C(Oc1ccccc1)N1CCC2(CCCN(C(c3ccccc3)c3ccccc3)C2)CC1,,inactive
c1ccc2nc(N3CCNCC3)ccc2c1,,inactive
CC1=C2[C@@H]3OC(=O)[C@@H](C)[C@@H]3CC[C@]2(C)C=CC1=O,,inactive
CN(C)[C@@H]1C(=O)C(C(N)=O)=C(O)[C@]2(O)C(=O)C3=C(O)c4c(O)cccc4[C@@](C)(O)[C@H]3[C@H](O)[C@@H]12,,inactive

SMILES,"activity, negative = inhibition",AC50
C=CCN1CCC2(C)c3cc(O)ccc3C[C@H]1[C@H]2C,,inactive
Cc1cc2c(C(C)C)c(O)c(O)c(C=O)c2c(O)c1-c1c(C)cc2c(C(C)C)c(O)c(O)c(C=O)c2c1O,,inactive
Cc1cc[c]([Sb]2[O][C@H]([C@H](O)[C@H](O)C(=O)O)[C@@H](CO)[O]2)cc1,30.4% [at 11.4 µM] (inactive),
CCc1cc2c(nc1CC)CCN(CC/C(C)=N/OC)C2,6.29% [at 11.4 µM] (inactive),
CC(C)n1cnc2c(C(=O)N[C@H]3CN4CCC3CC4)cc(Cl)cc21,,1 µM (active)
Cc1nccc2c1[nH]c1ccccc12,,inactive
COCC(=O)N1CCC2(CCCN(Cc3ccncc3)C2)CC1,,inactive
CN1CCN(c2ncc3ncc(=O)n(C)c3n2)CC1,,inactive
CC(=O)[C@@H]1CC[C@@H]2[C@@H]3CC=C4C[C@H](OS(=O)(=O)O)CC[C@@]4(C)[C@H]3CC[C@]21C,,inactive
CN1CC[C@@]23c4ccccc4N[C@H]1[C@]21CCN(C)[C@@H]3Nc2ccccc21,15.2% [at 25.6 µM] (inactive),
N[C@H](CCCCCP(=O)(O)O)C(=O)O,,inactive
NC(=O)c1ccc(C(=O)Nc2ccc([As](=O)(O)O)cc2)cc1,10.2% [at 11.4 µM] (inactive),
C[C@@H]1[C@@H]2Cc3ccc(O)cc3[C@@]1(C)CCN2CC1CC1,,inactive
N[C@@H](Cn1cc(I)c(=O)[nH]c1=O)C(=O)O,,inactive
Cc1cc(OCc2ccc([N+](=O)[O-])cc2)c2c3c(c(=O)oc2c1)CCCC3,,0.708 µM (active)
CC[C@]1([C@H]2O[C@@H]([C@@H]3O[C@](O)(CO)[C@@H](C)C[C@H]3C)C[C@H]2C)CC[C@@H]([C@]2(C)CC[C@@]3(C[C@@H](O)[C@@H](C)[C@@H]([C@H](C)[C@H](OC)[C@H](C)C(=O)O)O3)O2)O1,,inactive
NS(=O)(=O)c1ccc(-c2ccc([As](=O)(O)O)cc2)cc1,24.2% [at 11.4 µM] (inactive),
COc1cc(CCN)c(OC)c(OC)c1,70.8% [at 11.4 µM] (inactive),
Cn1c(O)c(C(c2ccccn2)c2c(O)n(C)c(=S)n(C)c2=O)c(=O)n(C)c1=S,,inactive
C=C1[C@@H]2CC[C@H]3[C@@]4(C)C[C@@H](O[C@@H]5O[C@H](CO)[C@H](OS(=O)(=O)O)[C@@H](OS(=O)(=O)O)[C@@H]5OC(=O)CC(C)C)C[C@@H](C(=O)O)[C@H]4CC[C@@]3(C2)[C@H]1O,,inactive
CP(=O)(O)CCCN,,inactive
CC1=NCCc2c1[nH]c1cc(O)ccc21,,inactive
NCC1(CC(=O)O)CCCCC1,,inactive
CCn1cc(C(=O)O)c(=O)c2cc3c(cc21)OCO3,3.65% [at 25.6 µM] (inactive),

SMILES,"activity, negative = inhibition",AC50
N=C(N)c1ccc(-c2ccc(-c3ccc(C(=N)N)cc3)o2)cc1,37% [at 11.4 µM] (inactive),
CC[C@@]1(O)C(=O)OCc2c1cc1n(c2=O)Cc2cc3ccccc3nc2-1,,inactive and 20 µM (active)
O[C@@H]1[C@@H]2c3cc4c(cc3CN3CCC(=C[C@@H]1O)[C@H]23)OCO4,10.7% [at 25.6 µM] (inactive),
C=CCN1CC[C@@]23c4c5ccc(O)c4O[C@H]2/C(=N\N=C2/CC[C@@]4(O)[C@H]6Cc7ccc(O)c8c7[C@@]4(CCN6CC=C)[C@@H]2O8)CC[C@]3(O)[C@@H]1C5,,inactive
CCCCc1ccc(-c2nc(NC(=O)C3C4CCC(O4)C3C(=O)O)sc2C)cc1 (centres undefined),,3.98 µM (active)
N[C@H](CP(=O)(O)O)C(=O)O,,inactive
CC(C)Oc1cc(-n2c(=S)[nH]c3ccccc3c2=O)c(Cl)cc1Cl,,0.224 µM (active)
C=CCn1c(O)c(C(C)=NCCCN2CCOCC2)c(=O)[nH]c1=O,,inactive
C=C(C)[C@H]1CN[C@H](C(=O)O)[C@@H]1CC(=O)O,,inactive
COc1ccc(CCNc2cc(-c3ccccc3)nc3ncnn23)cc1,,11.2 µM (active)
C[C@@H](Cc1cccc(C(F)(F)F)c1)NCCCc1ccccc1,,1.26 µM (active)
COc1ccccc1CC1C(=O)C2CCN1CC2 (centres undefined),,inactive
CCCN1CCC[C@H](c2cccc(O)c2)C1,,inactive
Cc1c(OCC(F)(F)F)ccnc1CS(=O)c1nc2ccccc2[nH]1 (centres undefined),,0.1 µM (active)
O=S(=O)(NCCO)c1cc[c]([Sb](=[O])([OH])[OH])cc1,14.4% [at 11.4 µM] (inactive),
O=C1Nc2ccc(I)cc2/C1=C/c1cc(Br)c(O)c(Br)c1,,inactive
O=C1c2ccccc2-c2cc([N+](=O)[O-])c([N+](=O)[O-])cc21,,0.398 µM (active)
O=C1NC(=S)NC(=O)C1=Cc1cccc2cc3ccccc3cc12,-39.2% [at 11.4 µM] (inactive),
C[C@@H](N)Cn1ccc2cc(F)c(Cl)cc21,,inactive
COc1ccc2c(c1OC)C(=O)O[C@H]2[C@H]1c2cc3c(cc2CCN1C)OCO3,,1.26 µM (active)
O=C(O)CCCc1ccc(N(CCCl)CCCl)cc1,,inactive
Oc1ccc2c3c1O[C@H]1c4oc5ccccc5c4C[C@]4(O)[C@H](C2)N(CC2CC2)CC[C@@]314,,inactive
CC[N+](CC)(CC)CCOc1cccc(OCC[N+](CC)(CC)CC)c1OCC[N+](CC)(CC)CC,,inactive
Cc1nc(-c2ccc(-c3ccc(C(=O)N4CCc5cc6c(cc54)C4(CCN(C)CC4)CO6)cc3)c(C)c2)no1,,inactive and 3.98 µM (active)

SMILES,"activity, negative = inhibition",AC50
C=CCN1C[C@H](C)N([C@H](c2ccc(C(=O)N(CC)CC)cc2)c2cccc(OC)c2)C[C@H]1C,,inactive
O=C(Oc1ccccc1)N1CCC[C@@]2(CCN(C(c3ccccc3)c3ccccc3)C2)C1,,inactive
Cc1nc2ccccc2cc1C[N+]12CN3CN(CN(C3)C1)C2,-23.7% [at 11.4 µM] (inactive),
CC[C@H]1CN2CC[C@@H]1C[C@H]2[C@@H](O)c1ccnc2ccc(OC)cc12,,inactive
NC(N)=NC(=O)c1nc(Cl)c(N)nc1N,23.9% [at 25.6 µM] (inactive),
O=C(Nc1ccc(C(F)(F)F)cc1)c1cccn(Cc2ccc3c(c2)OC(F)(F)O3)c1=O,,3.16 µM (active)
CC(C)NC(=O)N1CCCC2(CCN(C(=O)Oc3ccccc3)CC2)C1,,inactive
NCCc1c[nH]c2ccc(C(N)=O)cc12,,inactive
CC(C)(C)CC(=O)NC(=S)Nc1ccccc1C(F)(F)F,,3.16 µM (active)
CC[C@@H]1CN2CCc3cc(OC)c(OC)cc3[C@H]2C[C@@H]1C[C@@H]1NCCc2cc(O)c(OC)cc21,,inactive
COc1ccc(C[C@@H]2NC[C@H](O)[C@@H]2OC(C)=O)cc1,27.1% [at 25.6 µM] (inactive),
CCCN(C/C=C\I)[C@@H]1CCc2ccc(O)cc2C1,,1 µM (active)
O=C(O)[C@@H]1C[C@H]1[C@@H](NP(=O)(c1ccccc1)c1ccccc1)c1ccccc1,,inactive
O=C(CCCN1CCC(n2c(=O)[nH]c3ccccc32)CC1)c1ccc(F)cc1,13.1% [at 25.6 µM] (inactive),
NC(N)=Nc1ccc2[nH]c3c(c2c1)C[C@]1(O)[C@@H]2Cc4ccc(O)c5c4[C@]1(CCN2CC1CC1)[C@H]3O5,,inactive
CN1CCC(c2c[nH]c3ccc(O)cc23)CC1,,inactive
COc1ccc2c(c1)[C@]13CCCC[C@@H]1[C@H](C2)N(C)CC3,,inactive
NC(N)=NS(=O)(=O)c1ccc(N)cc1,,inactive
COc1cc(CN2CCN(C(=O)COc3ccccc3)CC2)cc(OC)c1OC,,inactive
COc1ccc(C[C@H]2NC[C@H](O)[C@@H]2OC(C)=O)cc1,,3.16 µM (active)
C[C@]12N[C@@H](Cc3ccccc31)c1ccccc12,,inactive
CN(C)CCC=C1c2ccccc2CCc2ccccc21,,inactive
